Results from article PMC7819943, “Rice protein-binding microarrays: a tool to detect cis-acting elements near promoter regions in rice”.
Whole data set: some 39,000 sequences, median “fluorescence intensity (a.u.)” near 4,300, cut for the highest 2% near 39,000. The sample as a whole holds a higher share of the highest values than the screen did.

Target: T1, OsSMF1 (Oryza sativa, UniProt Q6ZLB0 1-436)
T1 sequence: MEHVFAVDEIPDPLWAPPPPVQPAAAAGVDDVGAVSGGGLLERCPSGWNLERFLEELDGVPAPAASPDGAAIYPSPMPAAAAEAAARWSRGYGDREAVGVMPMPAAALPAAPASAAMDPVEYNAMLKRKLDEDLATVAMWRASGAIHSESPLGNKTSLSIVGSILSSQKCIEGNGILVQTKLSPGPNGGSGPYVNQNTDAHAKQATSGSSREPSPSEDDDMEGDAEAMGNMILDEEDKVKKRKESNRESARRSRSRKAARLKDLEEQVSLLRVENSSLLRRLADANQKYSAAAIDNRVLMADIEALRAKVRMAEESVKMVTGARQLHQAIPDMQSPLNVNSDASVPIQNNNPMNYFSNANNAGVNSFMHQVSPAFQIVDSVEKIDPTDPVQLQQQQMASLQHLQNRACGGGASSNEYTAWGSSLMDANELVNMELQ
Experiment: protein-binding microarray (RPBM); PBS, 2% BSA, 51.3 ng/ul salmon testes DNA, 50 uM zinc acetate, 200 nM TF, 25 C, 1 h; high values mean tight binding
Settings: protein: recombinant; tags: N-terminal polyhistidine and DsRed monomer fusion (pET32a); chain copies: 2; label: CyDye5-dUTP incorporated in the synthesized complementary strand; 3' TTTTT single-stranded linker to array surface; dsDNA, one strand shown
Method in brief: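 The binding signal is fluorescence intensity per feature, in arbitrary units, read on an Axon 4000B scanner. Polyhistidine- and DsRed-tagged transcription factors (N-terminal fusions) from E. coli BL21-CodonPlus were purified on Ni–NTA and applied at 200 nM for 1 h at 25 °C to a double-stranded, BSA-blocked custom Agilent array in buffer with 50 µM zinc acetate.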

Sequence | binding signal
GCCCGTGCCAGGGCTGCTACCTCGGCACACTGGCCGGCACCGGAGTCACCTAGTGCAG | 3350 fluorescence intensity (a.u.)
ACAGCGTAGGCTTTTCTTTCACGTCACCACGCGTACGCGACGGAGTCACCTAGTGCAG | 6560 fluorescence intensity (a.u.)
CAGTGTTACATCATCGACCGGTTATCATCTTTGTTTCGATCGGAGTCACCTAGTGCAG | 3580 fluorescence intensity (a.u.)
TTGTGACTTGATTTATCATCAAATGTTCTTTAAACATGACCGGAGTCACCTAGTGCAG | 3540 fluorescence intensity (a.u.)
CCGAGGCCCAATAAATTATGGGGTTGGCTCCAATAAATTACGGAGTCACCTAGTGCAG | 3940 fluorescence intensity (a.u.)
TAAAACAAGTCATAATAAAATAAATAGTAATTAAAATTCTCGGAGTCACCTAGTGCAG | 29200 fluorescence intensity (a.u.)
TTATATACTCCCTCTTTCCACGTAAGTTACATTTATTACTCGGAGTCACCTAGTGCAG | 7340 fluorescence intensity (a.u.)
TCCGCCGCCTCGGTCGGCTCACGCGTCCATGTCCATCCCGCGGAGTCACCTAGTGCAG | 3600 fluorescence intensity (a.u.)
CTTAAAGCAGTTTGACTTTGACCAAAGTCAAAACGTCTTACGGAGTCACCTAGTGCAG | 40600 fluorescence intensity (a.u.)
CTGACGACCCGGATCAACCATTGGCAGCAGCTCCTGTACACGGAGTCACCTAGTGCAG | 3580 fluorescence intensity (a.u.)
GTACAGCAGGAATCGCTGCTGGCGTCGCTTCGTCGGTTGTCGGAGTCACCTAGTGCAG | 65100 fluorescence intensity (a.u.)
GAGGACATGCATGTGCAAGGGGAGCAGGTGGGGTAAAATGCGGAGTCACCTAGTGCAG | 45500 fluorescence intensity (a.u.)
GCTATTTATCTCATATGATGTCTTGGATGTTGTGTAGAAACGGAGTCACCTAGTGCAG | 40600 fluorescence intensity (a.u.)
GATGTTACGCGTGTAATGGTGTGTGCGTGTATATACTTTGCGGAGTCACCTAGTGCAG | 7330 fluorescence intensity (a.u.)
CCGACAAAAGATGGTTTCTCCATCAGTGAAGACACAATGTCGGAGTCACCTAGTGCAG | 19500 fluorescence intensity (a.u.)
TCAGCTCAGCAAATTAGGATGTTTCATTAGTTAGAACAAACGGAGTCACCTAGTGCAG | 51600 fluorescence intensity (a.u.)
ATGTTATCGTGCTAGTGTCAGCACATTCTCACTGATATTACGGAGTCACCTAGTGCAG | 5330 fluorescence intensity (a.u.)
TTACAAACAACGCCTTGCATGATTGCATCATCGCCCTAAACGGAGTCACCTAGTGCAG | 4300 fluorescence intensity (a.u.)
TAAGGAGGGTGTTGGGAGGGTGGGAGCTTTGCTTGGGGTGCGGAGTCACCTAGTGCAG | 3950 fluorescence intensity (a.u.)
CCCTGCTCTGCCACGCCCGCCACCGTCTGCCGGCCTCTACCGGAGTCACCTAGTGCAG | 4730 fluorescence intensity (a.u.)
AATGACAGGACAACGAGGACACCGTGGATATTAAAGACCCCGGAGTCACCTAGTGCAG | 4140 fluorescence intensity (a.u.)
AGAAGAGAATGGAGTGGAGCTGACATGTGGGCTCCACCATCGGAGTCACCTAGTGCAG | 3950 fluorescence intensity (a.u.)

Sequence | binding signal
TTACAGGATTATATATCATGTTTATCTATTCGTCTTACTACGGAGTCACCTAGTGCAG | 39500 fluorescence intensity (a.u.)
GCCGCCGCCGCCGTCTGCACCCGCGTCAGCGCTCCACAAACGGAGTCACCTAGTGCAG | 3440 fluorescence intensity (a.u.)
GAGGTACCGGCCGTACGCGCCGCGGAGGCGGACGTAGGGCCGGAGTCACCTAGTGCAG | 31200 fluorescence intensity (a.u.)
TCCTCCTCTCCTCCACACATCCAGGCAGGCAACACAAGAACGGAGTCACCTAGTGCAG | 41800 fluorescence intensity (a.u.)
TTCTTTCGTTAGTTCACCAAAGATGGGCATTTTACTAAGACGGAGTCACCTAGTGCAG | 65000 fluorescence intensity (a.u.)
GTAATTACAGCTCATGATTTTCTCTCTCTCTCTCTCTCTACGGAGTCACCTAGTGCAG | 19500 fluorescence intensity (a.u.)
GTTTGGAATTTTGGATAGAAATTCCGGGCGTGACACATCGCGGAGTCACCTAGTGCAG | 5880 fluorescence intensity (a.u.)
ATCGCCCCGCTGACCGCCTCCTCCCGCGGCTGTCCGAGCGCGGAGTCACCTAGTGCAG | 41300 fluorescence intensity (a.u.)
TTATAAATTAAATTTTATGTAATGAAAATAATATCATTGGCGGAGTCACCTAGTGCAG | 3900 fluorescence intensity (a.u.)
ACGATTAATTGTTTAGTAAGCGTGCTGACGTTAAACGAGACGGAGTCACCTAGTGCAG | 3690 fluorescence intensity (a.u.)
CAAGCCAAGTCTGAAGAAGAAGAACTAGTCATCGCTTGCCCGGAGTCACCTAGTGCAG | 3820 fluorescence intensity (a.u.)
GTCACATCATCATGCATTAATAAAATGCCACGTCATCATCCGGAGTCACCTAGTGCAG | 50000 fluorescence intensity (a.u.)
ACCTACATGTGCGTAATATTCGTGGACACCAGGATTTAAACGGAGTCACCTAGTGCAG | 3510 fluorescence intensity (a.u.)
TAGTTAATAAAAGTCAAAATGAAGTCACAATTTGCCACGTCGGAGTCACCTAGTGCAG | 8180 fluorescence intensity (a.u.)
GGATTGGCGACTCGACGTTGACAACATGACATATGAGGTACGGAGTCACCTAGTGCAG | 4210 fluorescence intensity (a.u.)
ATTGACATGGAGTCATGGACACTCTCCCTGCCTCCTCCCTCGGAGTCACCTAGTGCAG | 3370 fluorescence intensity (a.u.)
GAGGAGGAGGAGGCTGATGTGGCAGCCTGACATGTGGGGCCGGAGTCACCTAGTGCAG | 7020 fluorescence intensity (a.u.)
TTTATATAATAGTTACTTACTATACTATTAATACTTGATTCGGAGTCACCTAGTGCAG | 16600 fluorescence intensity (a.u.)
GTATATATACACGTATACAAAGTTTATATATGACGTATACCGGAGTCACCTAGTGCAG | 6040 fluorescence intensity (a.u.)
GCCGCCGCCGCCGGAGAAGATGATGGTGCCGCTGGATCCGCGGAGTCACCTAGTGCAG | 43500 fluorescence intensity (a.u.)
AAACCCAATCCAGTTAGGAATAGAACATTAGATATCCAACCGGAGTCACCTAGTGCAG | 3940 fluorescence intensity (a.u.)
